Compounds with a hit are over-represented: about 1.2% of the library has one in this group of screens.
RAD52 anneal inh = blocks human RAD52 DNA annealing | P43351 | inhibition, % at 18.7 µM | 360,000 compounds, 0.46% hits | recombinant RAD52 DNA annealing, FRET fluorescence;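 active = every replicate showing at least 50% inhibition; inconclusive = mean inhibition at least 50% but not in every replicate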
Casp6 inh = blocks human caspase-6 cleavage activity; P55212; purified caspase-6, Z-VEID-R110 cleavage fluorescence; inhibition, % at 12.5 µM; 350,000 compounds, 0.53% hits;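 active = mean inhibition across replicates at least about 35%, with every replicate also reaching that limit, limit read from the data; inconclusive = only one of the two criteria met; inactive = neither criterion met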;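 also: 0% = median of neutral control wells and 100% = no fluorescence left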
Glyco luc inh = N-linked glycosylation inhibition. AID 588692. D54 ERlucT glycosylation luciferase reporter, 24 h; percent of 100 nM tunicamycin response. 360,000 compounds, 0.23% hits. reporter increase, % at 12.5 µM;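 active = mean luciferase reporter signal, scaled so untreated is 0 and the glycosylation-blocking control 100, at or above a set limit in every replicate; inconclusive = mean reaches the limit but not every replicate does; inactive = mean below the limit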;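 also: luciferase carries N-glycosylation sites so blocking glycosylation raises the light; 0% = median of neutral control wells and 100% = median of 100 nM tunicamycin wells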
MLL AF4-AF9 inh = inhibitors of human MLL-AF4/AF9 interaction | AlphaScreen, biotin-AF4 peptide binding to FLAG-AF9 | inhibition, % at 10 µM | 350,000 compounds, 0.47% hits;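 active = every replicate reaching a set inhibition limit, whatever the replicate mean, cut at about 25% in these data; inconclusive = mean inhibition reaches that limit but some replicates miss it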;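 also: 0% = plate neutral control median and 100% = total signal loss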
Target sequence (P42568 whole entry, looked up): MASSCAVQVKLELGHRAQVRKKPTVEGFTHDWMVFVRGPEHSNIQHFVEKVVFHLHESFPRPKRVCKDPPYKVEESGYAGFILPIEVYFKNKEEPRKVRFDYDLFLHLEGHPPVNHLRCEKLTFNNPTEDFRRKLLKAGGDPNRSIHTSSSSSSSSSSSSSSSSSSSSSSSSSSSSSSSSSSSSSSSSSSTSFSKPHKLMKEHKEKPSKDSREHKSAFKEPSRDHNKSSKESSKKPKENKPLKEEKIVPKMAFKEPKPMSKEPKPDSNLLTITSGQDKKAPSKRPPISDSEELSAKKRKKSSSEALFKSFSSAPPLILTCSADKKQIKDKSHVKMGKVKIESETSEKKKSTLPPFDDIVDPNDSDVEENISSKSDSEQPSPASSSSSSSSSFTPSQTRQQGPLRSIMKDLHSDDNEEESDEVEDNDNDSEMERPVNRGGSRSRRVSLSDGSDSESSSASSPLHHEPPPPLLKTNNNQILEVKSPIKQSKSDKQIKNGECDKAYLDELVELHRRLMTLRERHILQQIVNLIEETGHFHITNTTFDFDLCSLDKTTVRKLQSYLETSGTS
RAD54 inh = inhibitors of human RAD54 branch migration | 360,000 compounds, 0.14% hits | inhibition, % at 10.4 µM | RAD54 Holliday junction branch migration, FAM/BHQ fluorescence | Q92698 | AID 602329;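 active = mean normalized replicate activity at least 40 and at least half of replicates scoring 40 or more; inconclusive = only one of the two criteria met; inactive = mean below 40 and under half of replicates reaching 40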;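 also: 0% = median of neutral control wells and 100% = median of positive control wells; inhibitors cause a drop in the FAM fluorescence signal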
The depositor's hits bear a star; i = inactive; ? = inconclusive; / = no result shown; ! = not active in a repeat.

SMILES	RAD52 anneal inh	Casp6 inh	Glyco luc inh	MLL AF4-AF9 inh	RAD54 inh
COc1ccc(C(CC(=O)O)c2ccc3c(c2)OCO3)cc1 (centres undefined)	-8	3	0	-2	-8
COc1ccc(/C=C2\SC(=O)NC2=S)cc1OC	-353	45*	-2	0	-48
COc1ccc2c3c(n(C)c2c1)[C@H](CO)NCC31CCN(CC2CC2)CC1	63*	-1	/	-1	/
COc1ccc(CN(C)C[C@@H]2Oc3ccc(NC(=O)Nc4ccc(OC)cc4)cc3C(=O)N([C@@H](C)CO)C[C@H]2C)cc1	16	3	/	5	62*
COc1cc(C2c3[nH]c4ccccc4c3CC3COC(=O)N32)cc(OC)c1O (centres undefined)	-5	2	36*	2	/
C[C@@H]1CN([C@@H](C)CO)C(=O)Cc2cc(NS(=O)(=O)c3ccccc3)ccc2O[C@@H]1CN(C)Cc1ccc(Cl)c(Cl)c1	-15	-2	/	-1	1
CN(C)CCCn1c(=O)n(Cc2ccco2)c(=O)c2c3c(sc21)CCCCC3	14	-2	4	/	/
Oc1cc2c(cc1O)C1c3ccc(O)c(O)c3OCC1(O)C2 (centres undefined)	0	42*	-1	40*	2
CCOc1ccc(S(=O)(=O)Nc2cc(SCC(=O)O)c(O)c3ccccc23)cc1	-19	88*	9	5	0
CCc1cccc(C)c1NC(=S)NCCc1c(C)[nH]c2ccc(C)cc12	-17	0	-4	44*	-13
CC(CCc1ccccc1)NC(=O)c1ccc(NC(=O)c2ccccc2)cc1 (centres undefined)	-6	-1	26*	-1	0
C[C@H]1CCCCO[C@H](CN(C)C(=O)Nc2cccc3ccccc23)[C@@H](C)CN([C@@H](C)CO)C(=O)c2cc(N(C)C)ccc2O1	7	1	/	23	-5
CC(=O)Nc1c(-c2ccccc2)nc2ncccn12	-8	1	-1	48*	-1
COc1ccc2c3c([nH]c2c1)[C@H](CO)N(Cc1cccc(Cl)c1)CC31CN(C)C1	56*	/	/	2	/
CCc1ccc2nc(N(CCCN(C)C)C(=O)c3ccc(S(=O)(=O)N4CCc5ccccc5C4)cc3)sc2c1	31	-2	-5	1	8
O=C1c2ccc3c4c(ccc(c24)C(=O)N1c1ccc2ccccc2c1)CC3	/	/	-3	/	2
COc1ccc2c3c([nH]c2c1)[C@H](CO)N(C(=O)C1CC1)CC31CN(C(=O)c2ccncc2)C1	-2	1	/	1	/
O=C(C[C@H]1CC[C@@H]2[C@H](COC[C@H](O)CN2S(=O)(=O)c2ccccc2)O1)NCc1ccc(-c2ccccc2)cc1	56*	1	/	11	-6
Nc1nc(SCc2ccccc2)c2ncn(C3OC(CO)C(O)C3O)c2n1 (centres undefined)	-6	1	2	-66	8
CCc1nnc(NC(=O)/C=C/c2ccco2)s1	-35	20	15	3	/
CCN(C(=O)CN1C(=O)NC(c2ccccc2)(c2ccccc2)C1=O)c1ccccc1	-13	-1	-2	38*	4
C[C@@H]1CN([C@@H](C)CO)C(=O)c2cc(NC(=O)C3CCCCC3)ccc2O[C@@H](C)CCCCO[C@@H]1CN(C)C(=O)Nc1ccc(C(F)(F)F)cc1	60*	-2	/	-1	0
COc1ccc2c3c([nH]c2c1)[C@H](CO)N(C(=O)C1CCC1)CC31CCN(C(=O)NC(C)C)CC1	4	-1	/	4	/
O=C(C[C@@H]1CC[C@@H]2[C@H](COC[C@@H](O)CN2C(=O)c2cccnc2)O1)Nc1ccc(-c2ccccc2)cc1	/	/	/	/	13
CO[C@@H]1CN(C)C(=O)c2ccc(NC(=O)Nc3ccccc3F)cc2OC[C@@H](C)N(C(C)=O)C[C@H]1C	-5	0	/	0	/
SMILES	RAD52 anneal inh	Casp6 inh	Glyco luc inh	MLL AF4-AF9 inh	RAD54 inh
C[C@@H]1CN([C@@H](C)CO)C(=O)Cc2cc(NC(=O)CCCN(C)C)ccc2O[C@@H]1CN(C)Cc1ccc(Oc2ccccc2)cc1	39	1	/	28*	/
Cc1ccc(S(=O)(=O)Oc2ccc(/C=C3\C(=N)N4N=C(S(C)(=O)=O)SC4=NC3=O)cc2)cc1	-51	59*	2	0	1
O=C(N/N=C/C1CC=CCC1)c1ccccc1O (centres undefined)	/	/	2	/	-2
CN(C)CC(=O)N1[C@H](CO)[C@H](c2ccccc2)C12CN(C(=O)c1cccc(F)c1)C2	-1	-4	/	-3	/
C[C@@H]1CN([C@@H](C)CO)C(=O)c2cc(C#CCN(C)C)cnc2O[C@@H]1CN(C)C(=O)Nc1cccc(F)c1	-2	-2	/	2	-7
Nc1ncnc2c1ncn2C1OC(C(=O)NC2CC2)C(O)C1O (centres undefined)	-1	-7	5	48*	-9
CCC(=O)N[C@H]1CC[C@@H](CC(=O)OC)O[C@@H]1CO	1	7	/	0	2
CCCN1[C@@H]2c3ccc(-c4ccccc4OC)c(=O)n3C[C@@H]2[C@@H](CO)[C@@H]1C(=O)OC	-8	-1	/	-1	0
C/C=C/c1cnc2c(c1)C(=O)N([C@H](C)CO)C[C@@H](C)[C@@H](CN(C)C(=O)Nc1c(C)noc1C)O2	-1	2	/	-4	5
Cc1ccc(S(=O)(=O)N(C)C[C@@H]2Oc3ccc(NS(=O)(=O)c4ccc(Cl)cc4)cc3C(=O)N([C@@H](C)CO)C[C@H]2C)cc1	-7	1	/	2	/
CCOc1ncccc1C(=O)Nc1ccccc1N1CCOCC1	-6	2	3	-1	/
COc1ccc(CC(=O)Nc2cccc(-c3nnc(-c4ccc(C)cc4)o3)c2)cc1OC	-3	-2	-10	-41	2
Cc1ccc(S(=O)(=O)N2C[C@H](O)COC[C@H]3O[C@@H](CC(=O)NCC4CCCCC4)CC[C@@H]32)cc1	34	2	/	3	-10
O=C(O)c1ccc(NC2=C(n3nnc4ccccc43)C(=O)c3ccccc3C2=O)cc1	-9	83*	4	-7	/
COc1ccccc1C#Cc1ccc([C@H]2[C@H](CO)N3CCCCN(C(=O)C4CCCC4)C[C@@H]23)cc1	56*	-1	/	4	-1
CC1CCCC(NC(=O)COC(=O)c2ccc([N+](=O)[O-])s2)C1C (centres undefined)	-14	57*	-2	-7	-1
O=C(/C=C/c1ccco1)Nc1nnc(-c2ccco2)s1	-24	18	35*	-2	/
C[C@H](CO)N1C[C@H](C)[C@@H](CN(C)Cc2ccc(C(F)(F)F)cc2)Oc2ccc(N(C)C)cc2CC1=O	4	-4	/	33*	1
CC(C)=NNc1cc([N+](=O)[O-])cc2c1C(=O)N(C)S2=O (centres undefined)	-92	40*	2	-10	/
CCCCC[C@H](O)/C=C/C1C(=O)C=C[C@H]1C/C=C\CCCC(=O)OC (some centres undefined)	1	53*	17	-9	-15
O=C(NCCc1ccccc1)c1cccc2c(-c3ccc(F)c(F)c3)coc12	-2	45*	-1	-1	-2
CCCNC(=O)N1CC2(C1)CN(C(=O)CC)[C@@H](CO)c1[nH]c3cc(OC)ccc3c12	/	/	/	-2	/
CCCCN(C(=O)c1cccc(-n2cccc2)c1)c1c(N)n(CCCC)c(=O)[nH]c1=O	-23	43*	0	1	6
C=CC1=C(C(=O)O)N2C(=O)C(NC(=O)Cc3ccccc3)C2SC1 (centres undefined)	-60	96*	0	-15	-7
